# Rows were chosen to be rich in hits. Some 12% of all compounds tested hit in one or more screens of this group.
# G9a inh: inhibitors of human histone lysine methyltransferase G9a | Q96KQ7 | G9a H3K9 monomethylation, AlphaScreen, 2 h | Potency, µM (highest dose often 102 µM), inactives show top-dose activity, negative = inhibition, most hits filed as inhibitors | 8.8% of 350,000 active | AID 504332; further: on the % scale 0 is the no-effect control and ±100 the full control effect; nearly all actives have a fitted effect of over 75% in size
#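 AlphaScreen read-out: biotin-H3K9 peptide (500 nM) methylation by 20 nM enzyme with 20 uM SAM, 2 h at room temperature after 15 min compound preincubation; anti-monomethyl H3K9 antibody plus donor/acceptor beads, 10 min dark.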
# Sfp PPTase inh: blocks B. subtilis Sfp PPTase activity | 3.5% of 310,000 active | Potency, µM, inactives show largest response in the series, negative = inhibition, most hits filed as inhibitors | Biochemical Sfp PPTase activity, qHTS;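 further: the enzyme is Sfp with the accession as filed and its product quenches rhodamine fluorescence; 0% = enzyme reaction without inhibitor and -100% = no enzyme wells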
#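 With Hepes-Na pH 7.6 buffer containing 10 mM MgCl2, Sfp (15 nM) modified BHQ-2-YbbR (12.5 uM) using rhodamine-CoA (5 uM). Two reads 30 minutes apart at 525/598 nm yielded each well's rate.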
# JMJD2A Tudor inh: JMJD2A Tudor domain (human) inhibition; O75164; AlphaScreen JMJD2A-Tudor / H3K4me3 peptide binding; Potency, µM (doses to about 114 µM), for the others: at the highest dose activity change, negative = inhibition, actives largely listed as inhibitors; 4.4% of 390,000 active; AID 504339; further: on the % scale 0 is the no-effect control and ±100 the full control effect; nearly all actives have a fitted effect of over 50% in size
# Target sequence (O75164 whole entry, looked up, the tested form may be a part): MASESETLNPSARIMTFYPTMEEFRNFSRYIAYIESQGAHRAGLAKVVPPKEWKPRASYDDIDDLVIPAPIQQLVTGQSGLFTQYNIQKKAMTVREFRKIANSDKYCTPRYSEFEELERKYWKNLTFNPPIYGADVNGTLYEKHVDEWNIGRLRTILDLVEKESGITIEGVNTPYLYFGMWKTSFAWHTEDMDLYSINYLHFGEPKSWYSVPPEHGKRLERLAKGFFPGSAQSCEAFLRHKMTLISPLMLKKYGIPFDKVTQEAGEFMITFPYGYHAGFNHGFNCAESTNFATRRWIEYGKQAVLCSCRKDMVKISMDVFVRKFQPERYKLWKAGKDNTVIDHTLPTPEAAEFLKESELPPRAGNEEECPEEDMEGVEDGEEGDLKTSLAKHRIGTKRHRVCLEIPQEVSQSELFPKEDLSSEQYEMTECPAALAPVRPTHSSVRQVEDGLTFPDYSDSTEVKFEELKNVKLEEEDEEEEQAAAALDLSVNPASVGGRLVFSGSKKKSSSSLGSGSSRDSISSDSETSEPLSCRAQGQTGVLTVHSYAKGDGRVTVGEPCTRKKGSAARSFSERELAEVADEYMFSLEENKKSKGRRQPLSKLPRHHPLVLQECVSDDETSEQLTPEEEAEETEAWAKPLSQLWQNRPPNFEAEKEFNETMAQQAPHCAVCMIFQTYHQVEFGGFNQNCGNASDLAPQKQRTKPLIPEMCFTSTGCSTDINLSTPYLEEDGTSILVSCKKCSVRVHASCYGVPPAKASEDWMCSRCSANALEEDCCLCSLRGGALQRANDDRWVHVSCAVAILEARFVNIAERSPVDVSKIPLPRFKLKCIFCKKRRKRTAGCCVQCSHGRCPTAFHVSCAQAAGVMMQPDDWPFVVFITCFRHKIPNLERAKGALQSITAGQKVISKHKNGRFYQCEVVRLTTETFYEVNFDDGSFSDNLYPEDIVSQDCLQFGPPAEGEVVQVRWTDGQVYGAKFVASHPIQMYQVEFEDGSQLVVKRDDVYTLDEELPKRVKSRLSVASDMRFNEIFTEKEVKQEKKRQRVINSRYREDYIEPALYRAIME
# L3MBTL1 block: inhibitors of human L3MBTL1. AlphaScreen L3MBTL1–H3K9me1 peptide binding. Potency, µM (doses to about 57.1 µM), inactives show at the top dose activity, negative = inhibition, usual class: inhibitors. 0.66% of 230,000 active; further: on the % scale 0 is the no-effect control and ±100 the full control effect; nearly all actives have a fitted effect of over 60% in size
#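 Read-out is AlphaScreen signal from streptavidin donor and nickel chelate acceptor beads (10 ug/mL final each) bridging L3MBTL1 (50 nM) and biotinylated K9-monomethylated H3(1-15) peptide (75 nM), after 30 min compound exposure at room temperature.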
# HP1b chromo inh: inhibitors of HP1-beta chromodomain binding to methylated histone tails. 0.56% of 390,000 active. Potency, µM (doses to about 114 µM), inactives show at the highest dose activity change, negative = inhibition, actives largely listed as inhibitors. AlphaScreen HP1-beta / biotin-H3K9me3 peptide binding. P83916; further: nearly all actives have a fitted effect of over 70% in size
#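 AlphaScreen: HP1-beta (50 nM) preformed 30 min with biotin-H3(1-18)K9me3 peptide (50 nM) in PBS pH 7.4, 0.01% Tween-20. Compound added for 30 min at RT, then streptavidin donor/nickel chelate acceptor beads (10 ug/mL) for 30 min.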
# BAZ2B block: BAZ2B (human) inhibition. Q9UIF8. Potency, µM (highest dose often 114 µM), inactives show at the highest dose activity change, negative = inhibition, usual class: inhibitors. AlphaScreen BAZ2B-H3K14Ac peptide displacement. AID 504333. 4.4% of 360,000 active; further: on the % scale 0 is the no-effect control and ±100 the full control effect; nearly all actives have a fitted effect of over 60% in size
#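 Multi-concentration screen (max 110 uM) measuring displacement of acetylated histone H3 peptide from BAZ2B by AlphaScreen, using 50 nM protein, 50 nM peptide and 10 ug/mL streptavidin donor plus Ni-chelate acceptor beads.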
# The depositor's hits bear a star; ? = inconclusive; / = not tested or not shown; [ ] = remark or other dose. The call rests on the fitted dose curve; in most records, active means well fitted curve in the direction sought with a large enough effect; inconclusive means small, poorly fitted or top-dose-only effect, or another doubt; inactive means no such curve, though single readings can be large; an effect the other way counts as inactive or inconclusive. Potency means the concentration at half of the fitted maximal effect.
SMILES,G9a inh,Sfp PPTase inh,JMJD2A Tudor inh,L3MBTL1 block,HP1b chromo inh,BAZ2B block
Cn1nnnc1SCC(=O)c1cccs1,?,45µM*,-3%,2%,64%,1%
CCc1ccc2c(c1)C1(NN=C(c3ccc(C)cc3)S1)C(=O)N2 (stereo not drawn),28µM*,-9%,50µM*,?,18µM*,7.9µM*
NC(=O)CC(NC(=O)c1cccc(Br)c1)c1ccc(NC2CCCCCCC2)c([N+](=O)[O-])c1 (stereo not drawn),20µM*,2%,?,?,-5%,?
CC1CCN(CCOc2ccc(C(=O)c3ccccc3)cc2)CC1,7.1µM*,-21%,?,0%,20%,?
Cc1sc2ccc3sccc3c2[n+]1C,3.5µM*,2.8µM*,20µM*,-7%,4%,?
Cc1cccc(N(C)c2nc3ccccc3c3nnc(C)n23)c1,?,/,-9%,/,81%,7%
O=[N+]([O-])c1ccc(CN2CCSCC2)cc1,25µM*,-27%,1.6µM*,2%,25µM*,71µM*
CC(C)CO/N=C1/C[C@@H](O)[C@@H](O)[C@@H]2[C@@H]3C(=O)N([C@@H](C)c4ccccc4)C(=O)[C@H]3CC[C@H]12,/,1%,/,/,/,/
COc1cccc([C@@H]2Oc3ccc(Br)cc3C[C@H]2OC(=O)NS(=O)(=O)c2ccc(C)cc2)c1,/,-8%,/,/,/,/
C(=N\Nc1nncc2ccccc12)/c1ccccn1,-6%,10%,79µM*,/,11%,25µM*
Cc1ccc(NC(=S)NCc2ccccn2)cc1,11%[0.501 µM],-29%,?,6%,10%,-8%
COc1ccccc1CCNC(=O)Cn1c(=O)oc2ccccc21,40µM*,-20%,-16%,/,13%,79µM*
CCOc1ccc(S(=O)(=O)NCCc2c(C)[nH]c3c(Cl)cccc23)cc1C,?,/,?,/,-6%,?
Cn1nnnc1Sc1ncnc2scc(I)c12,/,/,79µM*,/,/,/
CCC1CCCCN1CCCNC(=O)c1cc2c(Cl)nc3ccc(C)cc3c2s1 (stereo not drawn),-28%[59 µM],/,-26%,/,9%,-27%
CCC(CO)NCC#Cc1ccccc1 (stereo not drawn),56µM*,7%,-17%,-2%,24%,-34%
CCN(CC)CCCNC(=O)c1ccc(OCC(=O)Nc2ccccc2C(F)(F)F)c(OC)c1,60%,0%,-8%,/,28%,-5%
Cc1cc(-c2c(C)[nH]n(-c3ccccc3)c2=O)n(-c2ccccc2)n1,/,13%,-17%,0%,15%,-31%
CCOC(=O)CN1C(=O)CC(c2ccc([N+](=O)[O-])cc2)C1=O (stereo not drawn),45µM*,6%,-3%,1%,28%,-2%
Cc1ccc(-c2cc(NC(=O)COc3ccc(Cl)cc3C)on2)cc1,-7%[59 µM],/,-22%,/,7%,-2%
COc1ccc(-c2ccc(OC)cc2)cc1,0%[59 µM],-10%,6%,35%,30%,44%
COc1ccc(C2=NN3C(C2)c2ccccc2OC3c2cccs2)cc1 (stereo not drawn),40µM*,10%,-20%,-6%,27%,?
COc1ccc(COC(=O)N/N=C2/C[C@@H](O)[C@@H](O)[C@@H]3[C@H]4C(=O)N(c5ccc(F)cc5F)C(=O)[C@@H]4CC[C@@H]23)cc1,/,13%,/,/,/,/
O=C(O)c1ccc(C[n+]2c(-c3ccccc3)csc2Nc2ccccc2)cc1,?,5%,?,-7%,?,40µM*
CN(c1ccc(F)cc1)S(=O)(=O)c1ccc(Cl)c(C(=O)NCC(c2ccco2)N2CCCCC2)c1 (stereo not drawn),28µM*,/,?,0%,-34%,56µM*
SMILES,G9a inh,Sfp PPTase inh,JMJD2A Tudor inh,L3MBTL1 block,HP1b chromo inh,BAZ2B block
OC1=C(O)c2nc3cc(C(F)(F)F)ccc3nc21,?,50µM*,-22%,/,5%,-30%
CCOc1ccc(N2CC(C(=O)Nc3ccc(S(=O)(=O)N4CCOCC4)cc3)CC2=O)cc1 (stereo not drawn),-43%,6%,-17%,-1%,5%,-5%
CCN(CC)c1ccc(-c2nnc(SCC(=O)Nc3ccccc3C#N)n2-c2ccccc2)cc1,10µM*,17%,-30%,-15%,19%,-29%
C#CCOc1ccc(-c2nnc(Nc3cccc(C)c3)c3ccccc23)cc1,9%[59 µM],/,-16%,/,34%,2%
O=C(CCS(=O)(=O)c1ccc(Br)cc1)NCc1ccco1,-21%[59 µM],-2%,2%,/,43%,50µM*
CCC1(C)Cc2c(C#N)c(N)n(-c3ccccc3)c(=S)c2CO1 (stereo not drawn),3%,10%,-17%,-2%,20%,-11%
COCCNc1ncnc2ccc(-c3ccccc3OC)cc12,9%[0.501 µM],10%,/,/,/,/
Cc1cccc(NC(=O)C(NS(=O)(=O)c2cccc3nsnc23)c2ccccc2)c1C (stereo not drawn),6%[59 µM],/,2%,/,49%,/
CSCC[C@@H](C(=O)NCc1cccs1)N1Cc2ccccc2C1=O,50µM*,16%,-23%,/,8%,-9%
COc1ccc2c(c1)c1c(c(=O)n(CCc3ccccc3)c(=O)n1Cc1ccc(Cl)cc1)n2C,5%[59 µM],/,11%,/,36%,-2%
Cc1[nH]c(C)c(S(=O)(=O)N2CCN(c3ccccc3)CC2)c1C(=O)N1CCCC1,45µM*,-2%,-25%,/,6%,-12%
CCCOc1ccccc1/C=C(\C#N)C(=O)Nc1cccc(C)n1,20µM*,-7%,-7%,/,28%,5%
Cc1ccc(S(=O)(=O)N2CCCCC2)cc1NC(=O)COC(=O)C1CC2C=CC1C2 (stereo not drawn),21%,23%,-16%,3%,2%,2%
CN1CCN(CCCCOc2ccc(Br)cc2)CC1,4.5µM*,-33%,20µM*,-5%,?,56µM*
Nc1ccc2nc(SCc3cccc(F)c3)sc2c1,45µM*,-19%,-33%,/,-7%,/
Cc1cc2cc(CNC(=O)c3cccs3)ccc2n1C,50µM*,45µM*,?,-18%,-15%,50µM*
COc1ccccc1NC(=O)CSc1oc(-c2ccccc2)nc1S(=O)(=O)c1ccccc1,?,/,-24%,/,10%,-4%
CC[C@H](C)[C@H](NC(=O)[C@H](CC(C)C)NC(=O)[C@H](CO)NC(=O)[C@H](CCC(=O)O)NC(=O)[C@H](CC(C)C)NC(=O)[C@H](Cc1ccc(O)cc1)NC(=O)[C@H](CCCCN)NC(=O)[C@H](CCCCN)NC(=O)[C@H](C)NC(=O)[C@H](CO)NC(=O)[C@H](CC(C)C)NC(=O)[C@H](CCC(N)=O)NC(=O)CNC(=O)[C@H](CC(C)C)NC(=O)[C@H](CC(C)C)NC(=O)[C@H](CCCNC(=N)N)NC(=O)[C@H](CO)NC(=O)[C@H](Cc1ccccc1)NC(=O)[C@H](CC(=O)O)NC(=O)[C@H](CO)NC(=O)[C@@H](NC(=O)[C@H](Cc1ccccc1)NC(=O)[C@@H](NC(=O)CNC(=O)[C@H](CC(=O)O)NC(=O)[C@H](C)NC(=O)[C@@H](N)Cc1cnc[nH]1)C(C)C)[C@@H](C)O)C(N)=O,/,-2%,/,/,/,/
CCCN1CCN(c2cc3c(cc2F)c(=O)c(S(=O)(=O)c2ccc(CC)cc2)cn3CC)CC1,-5%[59 µM],/,-15%,/,38%,-7%
COc1ccc(-c2n(CC(=O)OC3CC(C)CCC3C(C)C)c3ccccc3[n+]2C)cc1 (stereo not drawn),1.1µM*,6%,-11%,-13%,24%,?

# Assay outcomes (PubChem)
